Cav32 inh: Cav3.2 calcium influx blockers – cell-based, Fluo-4 calcium fluorescence, FDSS, MLSMR library, primary screen | Voltage-dependent T-type calcium channel subunit alpha-1H (Homo sapiens), O95180 | Cav3.2-expressing cells; stronger effect = lower value | B-score at 10 µM | hit rate 4% among 100,000 | AID 449739, 2010;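 active = single-dose well whose peak fluorescence ratio is a statistical outlier from its plate by either plate-standardised score or position-corrected B-score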
CYP2C19 act: human CYP2C19 activators, primary screen, biochemical, luminescence; Cytochrome P450 2C19 (Homo sapiens), P33261; recombinant CYP2C19, luciferin-H EGE luminescence; stronger effect = higher value; 0 = fully inhibited enzyme, 1 = untreated enzyme; activation factor at 5 µM; 96,000 tested, under 10 active;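 active = activation factor of at least 2 at 5 µM in the primary screen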;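 also: 0 = wells with 2.5 mM tranylcypromine and 1 = vehicle-only wells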
Target sequence (P33261 whole entry, looked up): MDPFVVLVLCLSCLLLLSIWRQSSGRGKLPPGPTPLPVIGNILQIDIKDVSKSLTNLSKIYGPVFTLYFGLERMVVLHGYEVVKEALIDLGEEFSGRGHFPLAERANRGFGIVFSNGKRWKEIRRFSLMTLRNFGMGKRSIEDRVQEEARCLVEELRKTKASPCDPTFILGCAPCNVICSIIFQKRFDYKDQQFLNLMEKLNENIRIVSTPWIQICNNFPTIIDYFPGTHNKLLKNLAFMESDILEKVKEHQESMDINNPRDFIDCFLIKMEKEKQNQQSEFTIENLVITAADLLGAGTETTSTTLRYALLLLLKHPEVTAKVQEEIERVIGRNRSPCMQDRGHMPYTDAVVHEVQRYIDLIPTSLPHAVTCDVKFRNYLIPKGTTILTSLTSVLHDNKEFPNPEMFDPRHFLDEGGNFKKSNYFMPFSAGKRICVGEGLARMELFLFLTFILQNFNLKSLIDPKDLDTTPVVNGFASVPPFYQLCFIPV
CYP2C19 inh: blockers of cytochrome P450 2C19 activity – biochemical, luminescence, ADME assay, primary screen; P33261; CYP2C19 Supersomes, luciferin-H EGE luminescence, 30 min; inhibition, % at 5 µM; hit rate 21% among 96,000; AID 778, 2007;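 active = CYP2C19 inhibition above a set limit at 5 µM in the primary screen, cut at about 50% in these data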;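 also: plate controls were negative control wells for no effect and 2.5 mM tranylcypromine positive control for full effect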
CYP2C9 activ: human CYP2C9 activators, primary screen, biochemical, luminescence. Cytochrome P450 2C9 (Homo sapiens), P11712. activation factor at 5 µM. hit rate 1.4% among 96,000. AID 1024, 2008. recombinant CYP2C9, luciferin-H conversion; stronger effect = higher value; factor 1 = untreated enzyme, 0 = blocked;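 active = activation factor of 2 or more for CYP2C9 at a 5 µM dose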;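 also: 0 = sulfaphenazole-blocked wells and 1 = vehicle-only wells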
CYP2C9 inhib: blockers of cytochrome P450 2C9 activity – biochemical, luminescence, ADME assay, primary screen; P11712; CYP2C9 Supersomes, luciferin-H conversion; inhibition, % at 5 µM; hit rate 20% among 96,000; AID 777, 2007;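 active = blocking of liver enzyme CYP2C9 beyond about 50% at 5 µM, limit read from the data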
The depositor's hits bear a star; · = not tested or not shown. Only some compounds are listed: those with a hit (about 27% of all), similar ones and a draw of the others.

SMILES	Cav32 inh	CYP2C19 act	CYP2C19 inh	CYP2C9 activ	CYP2C9 inhib
O=C(Cc1ccccc1)NCCc1cccc(Cl)c1	0.052	0.3	71*	0.5	48
COc1ccc(S(=O)(=O)N(CC(=O)O)c2ccccc2)cc1	0.21	1.1	-10	0.9	8
CN(C)S(=O)(=O)N1CCN(S(=O)(=O)N(C)C)CC1	-0.18	0.9	7	1	-4
COc1ccc(NC(=O)Cc2nn(C)c(=O)c3ccccc23)c2ncccc12	·	1	4	0.9	11
O=c1[nH]c(CN(CCO)CCO)nc2c1C1(CCCCC1)Cc1ccccc1-2	-11*	1	4	0.9	14
Cc1ccc(C(=O)N(c2ccccn2)C(C)c2ccco2)cc1 (stereo unspecified)	-0.022	0.2	80*	0.7	29
COc1ccc(-c2nnc(SCC(=O)Oc3ccc(C)cc3)o2)cc1	0.24	·	·	·	·
CNC(=O)NC(=O)CSc1nc2cc(C(=O)OC)ccc2c(=O)n1-c1ccccc1	-1.6	1	-1	0.8	15
O=C(NCCOc1ccccc1)c1cc2ccccc2o1	-1.3	0.5	48	0.9	12
N=C1C(c2nc3ccccc3c(=O)[nH]2)=C(O)CN1c1ccccc1	-1.5	0.9	12	2.2*	-116
CCCn1c(NC(=O)c2ccc(Cl)c(S(=O)(=O)N3CCCC3)c2)nc2ccccc21	-3.1	0.2	83*	0.2	84*
Fc1ccc(Br)cc1C1C=C(c2ccc(Br)cc2)Nc2ncnn21 (stereo unspecified)	-0.53	0.1	87*	0.4	56*
COc1cc(OC)c(NC(=O)CS(=O)(=O)Cc2nc(-c3ccc(C)cc3)oc2C)cc1Cl	-4.9*	0.7	31	0.7	35
Cc1cccc(OCC(=O)OCC(=O)c2c(N)n(C)c(=O)n(C)c2=O)c1	0.18	0.6	45	0.9	10
CN(c1ccccc1C(=O)Nc1ccc(S(=O)(=O)N2CCCC2)cc1)S(C)(=O)=O	-0.45	0.9	8	0.4	64*
COC(=O)C(N)CCCCN (stereo unspecified)	0.27	·	·	·	·
Cc1nnc2n(Cc3ccccc3)c(=O)c3c4c(sc3n12)CCCC4	·	1	-1	0.9	9
Cc1ccc(CSc2nnc(-c3ccccn3)n2C)cc1	0.44	0.8	20	0.9	5
Cc1ccc(NC2=CC(=O)OC(C)C2)cc1 (stereo unspecified)	1	1.1	-8	1.1	-9
CCN(C(=O)CSc1nc2cc(C(=O)OC)ccc2c(=O)n1Cc1ccco1)c1cccc(C)c1	-4.3*	0.4	64*	0.1	92*
COc1ccccc1NC(=O)Cc1cccs1	0.098	0.6	37	1.4	-42
NC(=O)C1CCN(C(=O)C2CCN(S(=O)(=O)c3ccccc3)CC2)CC1	-0.28	1.1	-12	0.8	17
CCOC(=O)c1c(NC(=O)C2c3ccccc3Oc3ccccc32)sc(C(C)=O)c1C	-1.8	0.5	48	0.1	94*
Brc1ccc(CN2CCSCC2)cc1	0.33	0.4	59*	0.6	44
Cc1nn(CC(=O)Nc2sc3c(c2C#N)CCC(C(C)(C)C)C3)c(C)c1[N+](=O)[O-] (stereo unspecified)	-2.7	0.9	8	0.5	48
SMILES	Cav32 inh	CYP2C19 act	CYP2C19 inh	CYP2C9 activ	CYP2C9 inhib
COCCSc1ccccc1C(=O)N1CCN(Cc2ccc3c(c2)OCO3)CC1	0.2	0.9	12	0.8	19
Cn1c(C(=O)NCCN2CCc3ccccc3C2)cc2c(=O)n(C)c3ccccc3c21	1.3	0.7	35	0.7	31
O=C1N/C(=N\N=C\c2ccc3ncccc3c2)SC1Cc1ccc(SC(F)F)cc1 (stereo unspecified)	-0.18	1	-4	0.5	48
O=C(c1ccc(Br)o1)N1CCN(C/C=C/c2ccccc2)CC1	-0.034	0.4	65*	0.4	63*
COc1ccc(CNCc2cc3c(C(C)(C)C)nn(-c4ccccc4)c3[nH]c2=O)cc1	-1.7	0.6	41	0.4	59*
COc1ccc(Cl)cc1NC(=O)C/C(C)=N/NC(=O)CC#N	-0.86	1.2	-16	1.7	-72
C=CCC(CC=C)(NC(=O)c1ccccc1)c1ccccc1	-1.2	0.5	45	0.8	19
COc1ccccc1N1CC(C(=O)OCC(=O)c2ccc(F)cc2)CC1=O (stereo unspecified)	0.75	0.7	26	1.6	-64
CCOc1ccccc1N1CC(C(=O)N2CCc3ccccc3C2)CC1=O (stereo unspecified)	0.23	0.7	30	0.9	6
Cc1ccc(-c2noc(-c3cccs3)n2)cc1	-0.016	1	4	1.1	-7
CC(=O)NCCn1c(SCC(=O)OCc2ccccc2)nc2ccccc2c1=O	0.78	0.1	86*	0.5	52*
COc1ccc(NC2c3ccccc3C(=O)N2c2cccnc2)cc1Cl (stereo unspecified)	0.96	0.2	81*	0.4	58*
O=C(CCl)N(c1ccccc1)c1c[nH]c2ccccc12	0.7	0.6	44	0.1	95*
Cc1nn(Cc2ccccc2)c(Cl)c1C(=O)OCc1nnc(-c2ccccc2)o1	-5*	0.1	92*	0.1	86*
CC(C)(C)c1ccc(C(=O)N/N=C/c2cccc(Cl)c2)cc1	-2.5	0.2	76*	0.6	36
Cc1ccc(-c2nc3ccccc3[nH]2)s1	1.7	0.6	40	0.7	33
Oc1ccc(Nc2nc(NCC3CCCO3)c3ccccc3n2)cc1 (stereo unspecified)	-0.65	1	4	0.9	12
O=C(CN1C(=O)NC2(CCCCCC2)C1=O)N1CCC(Cc2ccccc2)CC1	4.3*	·	·	·	·
COc1ccc(CC(=O)OCN2C(=O)c3ccccc3C2=O)cc1	-0.012	0.5	48	1.1	-14
CCOC(=O)C1=C(C)Nc2ccc(C)cc2S1	0.16	0.3	66*	0.7	31
COc1ccc(N2CCN(C(=O)CN(c3cccc(Br)c3)S(C)(=O)=O)CC2)cc1	-0.36	0.9	5	1.3	-29
CC(=O)c1ccc(-n2c(C)ccc2-c2ccccc2)cc1	1.6	0.1	91*	0.2	80*
CCOc1cccc(C2C(C#N)=C(N)Oc3cc(C)oc(=O)c32)c1OCC (stereo unspecified)	-0.15	0.8	21	0.1	90*
CCN(CC)c1ccc(CN(C(=O)c2ccco2)C2CCS(=O)(=O)C2)cc1 (stereo unspecified)	·	0.4	57*	0.4	58*
CC1CN(C(=O)COC(=O)c2cccs2)CC(C)O1 (stereo unspecified)	·	1	2	1.1	-10
O=C1CN(Cc2ccccc2)C(=NCc2ccco2)S1	-0.27	0.1	90*	0	97*
O=C(c1ccccc1Cl)N1CCCC(c2nc3c(nnn3Cc3ccccc3)c(=O)[nH]2)C1 (stereo unspecified)	0.48	0.9	12	0.2	84*

Assay outcomes deposited in PubChem BioAssay by several laboratories.
